Data published in PubChem BioAssay (NCI).
The panel holds about 83,000 compounds, 20% with a hit somewhere; the sample as a whole holds those more often.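 Assay: single dose, 48 h. Readout: percent growth (0 = no net growth; negative = cell death). Active: <10.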 Calls of active or inactive are those of the source.

The molecules below were run on HCT-15 colon (assay: NCI-60 one-dose screen, 48 h (100 = growth as untreated, 0 = no growth, -100 = all killed)). Settings: 10 µM unless noted.
Description: Growth inhibition of the HCT-15 human tumor cell line is measured as a screen for anti-cancer activity. Cells are grown in 96 well plates and exposed to the test compound for 48 hours. Compounds are tested at a single concentration, which is 10^-5 M for most compounds. The reported endpoint is percent growth (GI% or GIPRCNT), where numbers from 0 - 100% represent growth inhibition, and numbers from -100% - 0 represent cell death. For example, a value of 40 represents 60% growth inhibition. A value of 0 means no net growth occurred over the course of the experiment. A value of -40 indicates 40% of cells at the beginning of the experiment died by the end of the experiment. A value of -100 means all cells are dead at the end of the experiment.
NCI-60 Human Tumor Cell Lines Screen was performed using the standard one-dose NCI protocol, which is described in more detail at https://dtp.cancer.gov/discovery_development/nci-60/default.htm.
Compounds with GIPRCNT values below 10 were considered active. Activity score was based on GIPRCNT using the following formula: […]
Score is 0 for GIPRCNT values of 100 or above, 50 for GIPRCNT values of 0, and 100 for GIPRCNT values of -100.

SMILES	growth
Nc1ncnc2c1N=C(c1ccc3c(c1)OCO3)CC(c1cccc(Nc3ccnc4cc(Cl)ccc34)c1)N2 (stereo not given)	36.4% (inactive)
CN[C@]12CC3(C=CC(=O)C=C3)O[C@@]1(Cc1ccc(OC)cc1)N(C)C(=O)N2	4.25% (active)
CCOC(=O)c1cc2c(=O)oc3ccccc3c2oc1=O	96% (inactive)
C#CCOc1ccc2ncnc(Nc3ccc(NC(=O)CCl)cc3)c2c1	-32.4% (active)
CCN1CC(=O)N(/N=C2\C(=O)Nc3ccccc32)C1=S	95.1% (inactive)
O=C(/C=C(/C=C/c1cccc2[nH]ccc12)OB(F)F)/C=C/c1cccc2[nH]ccc12	-58.4% (active)
Fc1cccc(CNc2c3ccccc3nc3ccccc23)c1F	39.5% (inactive)
O=[N+]([O-])c1ccc(S(=O)(=O)N2CCN(C3=NS(=O)(=O)c4ccccc4N3c3ccccc3)CC2)cc1	109% (inactive)
c1cc2[nH]ncc2cc1-c1nc2ccc3[nH]ncc3c2c2c1CCCC2	7.1% (active)
CCOC(=O)CSc1ncnc2c1c(-c1ccccc1)c(-c1ccccc1)n2-c1ccc(C)cc1	106% (inactive)
CC(C)(C)c1cc(-c2nc3ccc(N4CCN(S(C)(=O)=O)CC4)cc3[nH]2)cc(C(C)(C)C)c1O	69.2% (inactive)
OCCNCCCOc1ccc2ncnc(Nc3ccc(Oc4cccc(C(F)(F)F)c4)c(Cl)c3)c2c1	-23.8% (active)
C=C1C(=O)O[C@H]2[C@H]1CC/C(COC(=O)CSCCSCC(=O)OC/C1=C/CC[C@@]3(C)O[C@H]3[C@H]3OC(=O)C(=C)[C@@H]3CC1)=C\CC[C@@]1(C)O[C@@H]21	-18.1% (active)
COc1cc(OC)c2sc(-c3ccc(-n4cncc4-c4ccc(OC)c(OC)c4)cc3)nc2c1	17.8% (inactive)
Cn1c(O)c(C=NCCN=Cc2c(O)n(C)c(=O)n(C)c2=O)c(=O)n(C)c1=O	107% (inactive)
O=C(O)CCCN1C(=O)/C(=C/C(Cl)=C/c2ccccc2)SC1=S	-54.3% (active)
COc1ccc(-c2nc3c(c(-c4ccccc4)nn3-c3ccccc3)c(-c3ccc(N4CCN(C)CC4)cc3)c2C#N)cc1	56.2% (inactive)
CC(C)N1CN2C(=S)NC3C2N(C1)C(=S)N3C (stereo not given)	105% (inactive)
COc1ccc(N2CCC(=O)NC2=S)cc1	102% (inactive)
O=S(=O)(Nc1ccccc1)c1ccc(C2CC3(Cl)C(Cl)=C(Cl)C2(Cl)C3(Cl)Cl)cc1 (stereo not given)	50.6% (inactive)

SMILES	growth
O=C(CCCCC1CCSS1)Nc1ncnc2n[nH]c(-c3ccc(Oc4ccccc4)cc3)c12 (stereo not given)	95.8% (inactive)
O=C(CCc1nnc(Cn2cnc3nc[nH]c3c2=O)o1)c1nc2ncccc2[nH]1	104% (inactive)
O=C1c2cccc3cccc(c23)C(=O)N1N1C(=O)c2cccc3c(N4CCOCC4)ccc(c23)C1=O	101% (inactive)
CCCC(O)Cn1ncc(C(=O)OCC)c1NC(=O)NCc1ccccc1F (stereo not given)	105% (inactive)
CC1=Nc2cnc(Nc3ccc(OCCN4CCCC4)cc3)nc2Nc2ccccc21	33.9% (inactive)
Nc1nc2c([nH]1)c1[nH]c3ccccc3c1c1[nH]c3ccccc3c21	51% (inactive)
CCCCCOc1ccc(C(=O)/C(Br)=C/C(=O)O)cc1	89.1% (inactive)
O=S(=O)(Nc1cc(Br)c(O)c2ccccc12)c1ccc(F)cc1	86.8% (inactive)
COc1ccc(-c2cn(-c3cc(OC)c(OC)c(OC)c3)c(=O)n2C(C)=O)cc1	90.9% (inactive)
CCOC(=O)CNP(=O)(OC[C@@H](Cc1ccccc1)NC(=O)c1cc2ccccc2s1)Oc1ccccc1 (stereo not given in full)	43.5% (inactive)
Cc1nc2sc(C(=O)Nc3cccc(Cl)c3C)c(N)c2cc1C(=O)c1ccccc1	9.29% (active)
COc1ccc(/C(C)=C(/c2ccc(OCCCN(C)C)cc2)c2ccc(OC(=O)Cc3ccccc3)cc2)cc1	54.6% (inactive)
O=C1N[C@@H]2NC(=[N+]3CCOCC3)N[C@@H]2N1	104% (inactive)
COc1cc(OC)cc(C2=C3CC[C@@H]4[C@H](CC[C@]5(C)C(=O)CC[C@@H]45)C3=CC3C(O)c4cccnc4N4C(=O)COC234)c1 (stereo not given in full)	100% (inactive)
Cn1c(=O)c2c(nc(NC3=NS(=O)(=O)c4ccccc43)n2CC(=O)N2CCc3ccccc32)n(C)c1=O	101% (inactive)
CCn1c(SCC(=O)c2ccc(Br)cc2)nnc1-c1ccncc1	106% (inactive)
COc1ccc(C(=O)Nc2cccc(C3CC(=O)c4c(cc(OC)c(OC)c4OC)O3)c2)cc1 (stereo not given)	13.3% (inactive)
COc1cc(C(=O)n2nc(N3CCN(C)CC3)c3cc(N)ccc32)cc(OC)c1OC	37% (inactive)
CC[C@@H](C(=O)[C@@H](C)[C@@H](O)[C@H](C)[C@@H]1O[C@@H]([C@@H](CC)C(=O)NCCc2ccc(F)cc2)CC[C@@H]1C)C1O[C@]2(C=CC(=O)[C@]3(CC[C@@](C)([C@H]4CC[C@](O)(CC)[C@H](C)O4)O3)O2)[C@H](C)C[C@@H]1C (stereo not given in full)	29.1% (inactive)
N#Cc1c(-c2cccs2)cc(-c2cccnc2)[nH]c1=O	102% (inactive)
